From PubChem BioAssay (Tox21) come the findings set out here.

Unmarked numbers belong to inactive results. Records with an inconclusive call do not appear. Activity calls are given as the source filed them. Unless noted, calls follow the shape of the dose curve; as a rule, active = well fitted curve in the direction sought with a large enough effect in the repeat runs; inconclusive = weak or mixed curves; inactive = no such curve, though single readings can be large; an effect the other way counts as inactive or inconclusive.

Test [1] addresses Androgen receptor (Homo sapiens) (UniProt P10275). The experiment in a line: qHTS assay to identify small molecule agonists of the androgen receptor (AR) signaling pathway in the presence of an antagonist (AID 1259381; calls by dose curve; also: nearly all actives have a fitted effect of over 15% in size). The method, boiled down:
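AR antagonist background: nilutamide 3.0uM final. Cell line: MDA-kb2, MMTV-driven luciferase, responsive to both AR and GR. Exposure 16hr, 37C, no CO2; ONE-Glo luminescence.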

Test [2] can be described thus: qHTS assay to identify small molecule antagonists of the androgen receptor (AR) signaling pathway using the MDA cell line in the presence of 0.5 nM R1881 - cell viability counter screen (AID 1259242). Also: nearly all actives have a fitted effect of over 45% in size. The method, boiled down:
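Human breast carcinoma MDA-kb2 cells, cultured without CO2, receive compounds alongside 0.5 nM (final) R1881 agonist. After 16 hr at 37C, viability is taken as live-cell protease signal.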
(In general: qHTS replaces the single test concentration by a dilution series.)

Test [3] can be described thus: qHTS assay to identify small molecule HDAC inhibitors (AID 1259364).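 Also: wild-type HCT-116 cells with endogenous class I/II HDAC activity; top concentration of the series differs between compounds; nearly all actives have a fitted effect of over 45% in size.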 In a few lines:
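After a 2 hr compound incubation (37C, 5% CO2), HCT-116 cells seeded at 1,500/well the day before received HDAC-Glo reagent; signal read as luminescence after 30 min at room temperature.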

Test [4] can be described thus: qHTS assay to identify small molecule HDAC inhibitors - cell viability counter screen (AID 1259365). Also: series mostly up to about 92 µM; nearly all actives have a fitted effect of over 50% in size. In a few lines: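 HCT-116 wild-type, overnight attachment; 2hr drug exposure, 37C; CellTiter-Glo luminescent ATP readout after 30min RT.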
Test [5] can be described thus: qHTS assay to identify small molecule antagonists of the sonic hedgehog signaling (Shh) pathway - cell viability counter screen (AID 1259367). Also: nearly all actives have a fitted effect of over 55% in size. Also: potency is read from the fitted curve at half-maximal effect. The method, boiled down:
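Tox21 library chemicals were tested on a Gli1-Luc NIH/3T3 clone (2,000 cells/well) stimulated by conditioned medium; viability was quantified as fluorescence from CellTiter-Fluor reagent added at 23 hr.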

A short description of test [6]: qHTS assay to identify small molecule agonists of the sonic hedgehog signaling (Shh) pathway (AID 1259368; calls by dose curve;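 also: NIH/3T3-derived 3T3Gli1-Luc cells carrying a stable Gli1-driven firefly luciferase reporter; series mostly up to about 92 µM; nearly all actives have a fitted effect of over 15% in size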). The method, boiled down: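 Stable NIH/3T3 Gli1-Luc reporter clone; 24 hr cpd exposure after a 4 hr settling period; luminescence endpoint.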
The nature of test [7]: qHTS assay to identify small molecule antagonists of the sonic hedgehog signaling (Shh) pathway (AID 1259369; calls by dose curve; also: nearly all actives have a fitted effect of over 45% in size; also: potency is read from the fitted curve at half-maximal effect). In a few lines:
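Gli1 transcriptional reporter (firefly Luc) in NIH/3T3 background, conditioned-medium activated. 24hr exposure, luminescence endpoint.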

Test [8] has as its target Estrogen receptor beta (Homo sapiens) (UniProt Q92731). The experiment in a line: qHTS assay to identify small molecule agonists of the estrogen receptor beta (ER-beta) signaling pathway (AID 1259377; active = well fitted activation curve with a large enough effect in the signal ratio in the repeat runs, not every such curve was filed as active; the % refers to the signal ratio). In a few lines: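 qHTS in ER-beta-UAS-bla HEK293T cells: 6 hr settling, then 16 hr compound at 37C, then LiveBLAzer substrate 2 h at RT before fluorescence reading.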
A short description of test [9]: qHTS assay to identify small molecule agonists of the androgen receptor (AR) signaling pathway in the presence of an antagonist - cell viability counter screen (AID 1259379). Also: nearly all actives have a fitted effect of over 25% in size. Also: potency is read from the fitted curve at half-maximal effect. In a few lines:
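Counter screen for cell viability run in parallel with the AR agonist-mode luciferase assay. MDA-kb2 cells were co-treated with nilutamide (3.0uM final) and compounds, then incubated 16 hr at 37C, and CellTiter-Fluor fluorescence was measured.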

Test [10] can be described thus: qHTS assay to identify small molecule agonists of the estrogen receptor beta (ER-beta) signaling pathway - cell viability counter screen (AID 1259380). Also: nearly all actives have a fitted effect of over 30% in size. Also: potency is read from the fitted curve at half-maximal effect. In a few lines: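 In this qHTS counter screen, HEK293T cells carrying an ER-beta/UAS beta-lactamase reporter, grown in 2% charcoal-stripped FBS, received compound for 16 hr; ATP-based CellTiter-Glo luminescence was then read after 30 min at room temperature.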

Test [11] can be described thus: qHTS assay to identify small molecule antagonists of the estrogen receptor beta (ER-beta) signaling pathway - cell viability counter screen (AID 1259382). Also: nearly all actives have a fitted effect of over 55% in size. Also: potency is read from the fitted curve at half-maximal effect. The method, boiled down:
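HEK293T ER-beta-UAS-bla, 2% charcoal-stripped FBS; compounds + 1nM E2 16 hr 37C; CellTiter-Glo luminescence, 30 min RT.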

Test [12] has as its target Estrogen receptor (Homo sapiens) (UniProt P03372). Put plainly: qHTS assay to identify small molecule agonists of the estrogen receptor alpha (ER-alpha) signaling pathway in the presence of an antagonist (AID 1259383; calls by dose curve; also: top concentration of the series differs between compounds; nearly all actives have a fitted effect of over 15% in size). The method, boiled down:
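ER-alpha agonism measured under antagonist challenge: 10.0nM ICI-182,780 (final) plus compound, 15 concentrations, 22hr, VM7Luc4E2 ERE-luciferase cells. Read by luminescence.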

Test [13] can be described thus: qHTS assay to identify small molecule agonists or antagonists of the thyroid stimulating hormone receptor (TSHR) signaling pathway - wild type cell line counter screen (AID 1259384; calls by dose curve). In a few lines:
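Wild-type Hek293 cells, 800/well, 18 h at 37C, then compound with Ro20-1724 for 30 min RT. cAMP by HTRF (cAMP-d2/anti-cAMP cryptate), 1 h RT, fluorescence read. 15 concentrations, triplicates.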

For test [14], the target named is Thyrotropin receptor (Homo sapiens) (UniProt P16473). The experiment in a line: qHTS assay to identify small molecule antagonists of the thyroid stimulating hormone receptor (TSHR) signaling pathway (AID 1259385; calls by dose curve; also: nearly all actives have a fitted effect of over 20% in size; also: potency is read from the fitted curve at half-maximal effect). The method, boiled down: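 TSHR-HEK293 cells (800/well) plated 18 h, then compounds with Ro20-1724 and TSH at 1.5 ng/mL final, 30 min at room temperature. cAMP quantified by HTRF (cAMP-d2/anti-cAMP-cryptate, 1 h); 15 concentrations in triplicate.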
Thyrotropin receptor (Homo sapiens), sequence (P16473 whole entry, looked up): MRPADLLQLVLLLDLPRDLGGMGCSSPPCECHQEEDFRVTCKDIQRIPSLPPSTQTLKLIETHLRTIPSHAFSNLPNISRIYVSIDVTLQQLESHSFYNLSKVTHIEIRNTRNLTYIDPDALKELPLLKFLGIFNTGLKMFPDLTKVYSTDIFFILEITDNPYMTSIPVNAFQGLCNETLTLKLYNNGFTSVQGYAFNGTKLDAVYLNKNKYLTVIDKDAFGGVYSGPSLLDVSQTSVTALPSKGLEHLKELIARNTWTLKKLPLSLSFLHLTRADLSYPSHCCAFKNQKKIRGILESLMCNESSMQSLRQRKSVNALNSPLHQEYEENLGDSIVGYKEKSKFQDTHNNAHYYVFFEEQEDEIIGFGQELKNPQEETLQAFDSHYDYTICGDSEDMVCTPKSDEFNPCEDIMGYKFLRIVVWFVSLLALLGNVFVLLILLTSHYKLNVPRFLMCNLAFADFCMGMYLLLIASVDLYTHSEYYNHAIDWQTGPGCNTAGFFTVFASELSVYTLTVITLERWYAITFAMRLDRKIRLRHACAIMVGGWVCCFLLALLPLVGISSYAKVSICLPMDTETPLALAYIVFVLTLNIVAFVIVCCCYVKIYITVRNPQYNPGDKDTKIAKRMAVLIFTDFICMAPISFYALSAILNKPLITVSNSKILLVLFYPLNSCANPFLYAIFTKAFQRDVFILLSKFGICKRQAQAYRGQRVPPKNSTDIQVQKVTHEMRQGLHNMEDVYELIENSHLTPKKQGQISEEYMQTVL

Test [15] is described as follows: qHTS assay to identify small molecule agonists of the estrogen receptor alpha (ER-alpha) signaling pathway in the presence of an antagonist - cell viability counter screen (AID 1259386).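 Also: cells exposed to compounds for 22 h at 37 °C before the viability read; nearly all actives have a fitted effect of over 30% in size.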 Also: potency is read from the fitted curve at half-maximal effect. In a few lines: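 Steps: 5-day stripped-FBS culture; seed and incubate 24hr; add ICI-182,780 (10.0nM final); pin 15-point compound titration; incubate 22hr at 37C; add CellTiter-Fluor at 21hr; read fluorescence.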

The nature of test [16]: qHTS assay to identify small molecule antagonists of the estrogen receptor alpha (ER-alpha) signaling pathway using the BG1 cell line in the presence of 0.1 nM 17-beta-estradiol - cell viability counter screen (AID 1259241). Also: nearly all actives have a fitted effect of over 40% in size. Also: potency is read from the fitted curve at half-maximal effect. The method, boiled down: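 Following 5 days in phenol red-free medium with charcoal-stripped serum, VM7Luc4E2 cells received test compounds alongside 0.1 nM 17beta-estradiol (final) at 37C for 22 hr. Live cells were then quantified via protease-substrate fluorescence.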

Test [17] in a line: qHTS assay to identify small molecule agonists of the sonic hedgehog signaling (Shh) pathway - cell viability counter screen (AID 1259366). Also: nearly all actives have a fitted effect of over 50% in size. Also: potency is read from the fitted curve at half-maximal effect. In a few lines: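 Compounds in DMSO were pin-transferred onto 3T3 Gli1-Luc cells that had settled 4hr; plates then stood 24hr at 37C and 5% CO2. One hour before the end, CellTiter-Fluor was added and fluorescence recorded.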
Test [18] deals with Estrogen receptor beta (Homo sapiens) (UniProt Q92731). The experiment in a line: qHTS assay to identify small molecule antagonists of the estrogen receptor beta (ER-beta) signaling pathway (AID 1259378; active = well fitted inhibition curve with a large enough effect in the signal ratio in the repeat runs, not every such curve was filed as active; the % refers to the signal ratio). In a few lines: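 ER-beta-UAS-bla HEK293T cells in 2% charcoal-stripped FBS medium treated with compound plus 1nM final 17-beta-estradiol for 16 hr at 37C. Beta-lactamase reporter read by FRET substrate fluorescence after 2 hours at room temperature.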
Estrogen receptor beta (Homo sapiens), sequence (Q92731 whole entry, looked up): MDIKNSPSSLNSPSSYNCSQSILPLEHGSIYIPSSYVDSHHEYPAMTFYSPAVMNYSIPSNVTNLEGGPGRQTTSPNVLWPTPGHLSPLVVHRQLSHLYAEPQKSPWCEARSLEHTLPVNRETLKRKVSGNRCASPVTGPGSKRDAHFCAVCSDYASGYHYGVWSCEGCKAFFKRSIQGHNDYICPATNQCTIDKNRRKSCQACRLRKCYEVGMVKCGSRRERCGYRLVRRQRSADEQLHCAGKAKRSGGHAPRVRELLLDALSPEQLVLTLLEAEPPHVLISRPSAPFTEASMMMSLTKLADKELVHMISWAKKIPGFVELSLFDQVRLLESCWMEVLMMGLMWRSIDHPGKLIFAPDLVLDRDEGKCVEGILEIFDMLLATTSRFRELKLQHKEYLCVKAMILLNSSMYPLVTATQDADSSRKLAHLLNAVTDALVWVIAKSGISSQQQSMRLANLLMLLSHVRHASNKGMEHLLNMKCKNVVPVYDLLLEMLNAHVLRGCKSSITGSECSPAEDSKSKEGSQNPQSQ

Test [19] has as its target Androgen receptor (Homo sapiens) (UniProt P10275). The experiment in a line: qHTS assay to identify small molecule antagonists of the androgen receptor (AR) signaling pathway using the MDA cell line in the presence of 0.5 nM R1881 (AID 1259243). Also: nearly all actives have a fitted effect of over 50% in size. In a few lines:
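Cells: MDA-kb2 (MMTV-luc). Stimulus: 0.5 nM R1881. Time: 16 hr, 37C, no CO2. Detection: ONE-Glo luminescence after 30 min at RT.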

Test [20] concerns the target Estrogen receptor (Homo sapiens) (UniProt P03372). Put plainly: qHTS assay to identify small molecule antagonists of the estrogen receptor alpha (ER-alpha) signaling pathway using the BG1 cell line in the presence of 0.1 nM 17-beta-estradiol (AID 1259244). Also: nearly all actives have a fitted effect of over 50% in size. Also: potency is read from the fitted curve at half-maximal effect. The method, boiled down:
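Seeding of stripped-serum-adapted VM7Luc4E2 cells, 24 h attachment, compound transfer, then 0.1 nM final 17beta-estradiol; after 22 h incubation, ONE-Glo reagent and luminescence reading.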

Estrogen receptor (Homo sapiens), sequence (P03372 whole entry, looked up): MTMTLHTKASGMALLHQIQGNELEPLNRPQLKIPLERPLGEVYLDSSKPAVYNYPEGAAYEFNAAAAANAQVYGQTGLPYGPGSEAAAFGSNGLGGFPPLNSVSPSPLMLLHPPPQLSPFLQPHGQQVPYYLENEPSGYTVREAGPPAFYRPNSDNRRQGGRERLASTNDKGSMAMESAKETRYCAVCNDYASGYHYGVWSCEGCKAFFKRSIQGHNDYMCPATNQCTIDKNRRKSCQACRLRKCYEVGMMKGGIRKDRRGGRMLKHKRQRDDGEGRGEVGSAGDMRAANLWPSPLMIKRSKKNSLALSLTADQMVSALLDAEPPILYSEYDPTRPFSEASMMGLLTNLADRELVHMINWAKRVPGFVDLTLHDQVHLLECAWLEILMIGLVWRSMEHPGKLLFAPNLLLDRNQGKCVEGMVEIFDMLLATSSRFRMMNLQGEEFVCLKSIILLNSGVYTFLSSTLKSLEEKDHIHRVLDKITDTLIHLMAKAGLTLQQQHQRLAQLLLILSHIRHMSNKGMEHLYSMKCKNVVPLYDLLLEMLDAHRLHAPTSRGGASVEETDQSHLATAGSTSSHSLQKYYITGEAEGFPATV
Androgen receptor (Homo sapiens), sequence (P10275 whole entry, looked up): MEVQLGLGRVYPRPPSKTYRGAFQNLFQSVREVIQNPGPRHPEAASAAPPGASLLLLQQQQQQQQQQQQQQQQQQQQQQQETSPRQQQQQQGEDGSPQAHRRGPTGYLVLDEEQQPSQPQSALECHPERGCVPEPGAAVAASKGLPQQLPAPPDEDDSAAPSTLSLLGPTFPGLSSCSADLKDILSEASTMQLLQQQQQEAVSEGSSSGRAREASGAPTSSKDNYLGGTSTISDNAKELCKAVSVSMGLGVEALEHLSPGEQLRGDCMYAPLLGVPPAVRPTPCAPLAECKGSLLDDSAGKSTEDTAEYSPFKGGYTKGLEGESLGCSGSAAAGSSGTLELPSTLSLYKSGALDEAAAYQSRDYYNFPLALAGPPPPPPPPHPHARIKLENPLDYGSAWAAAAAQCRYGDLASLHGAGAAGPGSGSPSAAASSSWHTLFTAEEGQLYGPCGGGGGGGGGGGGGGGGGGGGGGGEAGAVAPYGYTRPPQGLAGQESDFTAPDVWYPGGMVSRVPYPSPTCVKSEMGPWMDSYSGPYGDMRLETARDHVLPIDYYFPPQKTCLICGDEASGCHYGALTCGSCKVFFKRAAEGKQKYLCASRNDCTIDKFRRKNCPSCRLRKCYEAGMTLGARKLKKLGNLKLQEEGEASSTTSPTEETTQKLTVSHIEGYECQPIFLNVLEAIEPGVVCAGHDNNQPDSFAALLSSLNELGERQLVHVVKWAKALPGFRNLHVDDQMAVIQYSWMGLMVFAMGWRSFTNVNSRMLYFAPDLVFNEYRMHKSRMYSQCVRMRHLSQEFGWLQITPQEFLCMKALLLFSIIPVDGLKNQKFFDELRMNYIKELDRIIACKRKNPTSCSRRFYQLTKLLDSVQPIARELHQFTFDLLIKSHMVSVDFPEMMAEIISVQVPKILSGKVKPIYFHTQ

As to `CC1=C2C[C@H]3[C@@H](CC=C4C[C@@H](O)CC[C@@]43C)[C@@H]2CC[C@]12O[C@@H]1C[C@H](C)CN[C@H]1[C@H]2C`, in test [1], the Potency entry is “inactive”.
For the compound `CCC(C)c1cccc(C(C)CC)c1O` (stereo not given), the Potency result in [2], in [3], in test [4], in [5], in test [6] and in test [7] was “inactive” throughout. The Potency result in [8], in test [9], in test [10], in [11], in [12] and in test [13] was “inactive” each time. Besides, the Potency entry in test [14] and in test [15] was “inactive” throughout.
For the compound `COc1ccc2c3c1O[C@H]1[C@H](O)CC[C@H]4[C@@H](C2)N(C)CC[C@@]341`, the Potency entry in test [16], in [3], in test [4], in test [17], in test [5] and in [8] was “inactive” throughout. Besides, the Potency result in test [18], in test [9], in [10], in test [11], in test [13] and in [14] was “inactive” each time. For the same compound, in [15], the Potency result is “inactive”.
Regarding `COc1ccc2c(c1OC)C(=O)O[C@@H]2[C@H]1c2cc3c(cc2CCN1C)OCO3`, the Potency entry in test [2], in [19], in [3], in test [4], in test [6] and in test [7] was “inactive” each time. Besides, the Potency entry in [8], in test [18], in [9], in test [10], in test [11] and in test [13] was “inactive” each time. The Potency result in [14] was “inactive”. The Potency in test [17] was 2.41 µM (active); in [5], 3.03 µM (active); in test [15], 6.05 µM (active).
`CC1CN1` (stereo not given): the Potency result in test [16], in test [3], in test [4], in [17], in test [5] and in [6] was “inactive” in each case. Besides, the Potency entry in [7], in test [8], in test [9], in test [10], in test [11] and in [12] was “inactive” each time. Also, the Potency result in [13], in test [14] and in test [15] was “inactive” each time.
As to `CCC[CH2][Sn]([CH2]CCC)([CH2]CCC)[CH2]CCC`, the Potency in [16] was 19.3 µM (active); in test [17] it was 13.7 µM (active); in [5], 21.7 µM (active); in test [7], 13.7 µM (active); in [9], 13.7 µM (active); in [10], 27.3 µM (active). For the same compound, the Potency in test [11] is 43.3 µM (active); in test [15], 17.2 µM (active). For the same compound, the Potency entry in test [3], in [6], in [8], in test [13] and in test [14] was “inactive” each time.
As for `CCN1CCC2(CC1)COc1cc3c(cc12)N(C(=O)c1ccc(-c2ccc(-c4nnc(C)o4)cc2C)cc1)CC3`, the Potency is 50.2 µM (active) in [20]; 63.3 µM (active) in test [17]; 63.3 µM (active) in [5]; 2 µM (active) in test [7]; 63.3 µM (active) in test [9]; 6.33 µM (active) in [10]. The Potency in test [11] was 11.2 µM (active); in test [14], 63.3 µM (active). Further, the Potency result in test [3], in test [12] and in test [13] was “inactive” each time.
Regarding `NC1CCC(CC2CCC(N)CC2)CC1` (stereo not given), the Potency entry in test [20], in test [3], in [4], in [6], in [10] and in test [11] was “inactive” throughout. The Potency result in test [12] was “inactive”. Further, the Potency in test [9] is 60.1 µM (active).
Regarding `FC(F)C(F)(F)OCC(Cn1cncn1)c1ccc(Cl)cc1Cl` (stereo not given), the Potency result in test [3], in [4], in [6], in test [8] and in test [13] was “inactive” throughout. The Potency in test [17] was 48.3 µM (active); in [10] it was 60.8 µM (active).
On to `Nc1c(Cl)c(Cl)c(Cl)c(Cl)c1Cl`, for which the Potency result in test [2], in test [3], in test [4], in [17], in [5] and in [6] was “inactive” each time. Further, the Potency result in [7], in test [9], in test [10], in test [11], in test [13] and in [14] was “inactive” throughout.
